Rows were chosen to be rich in hits. Some 4.8% of all compounds tested hit in one or more screens of this group.
hcDAF-12 act: activates DAF-12 receptor from parasite H. contortus; HEK293 hcDAF-12 lit1-tk-luc reporter, luminescence; 0% DMSO, 100% Δ7-dafachronic acid; activation, % at 6.8 µM; 1.4% of 370,000 active; AID 652067;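 active = activation above the mean of all tested compounds plus 3 SD, cut at about 5.5% in these data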;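 note: 100% = response to 3 µM Δ7-dafachronic acid high control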
DAX1 inh-1: inhibitors of DAX1 repression of SF-1 activated StAR promoter | HEK293T StAR-luciferase reporter, SF-1/DAX-1 repression relief | inhibition, % at 6.8 µM | 1.1% of 370,000 active | AID 652010;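 active = inhibition above the mean over all tested compounds plus 3 SD, cut at about 3.6% in these data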;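 note: 0% = DAX-1 cells with DMSO and 100% = cells lacking DAX-1 with DMSO; higher inhibition means more luminescence from relief of DAX-1 repression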
ssDAF12 agonist: activates DAF-12 receptor from parasite S. stercoralis. HEK293 ssDAF-12/GRIP1 lit1-tk-luc reporter, luminescence; % of 3 µM dafachronic acid response. activation, % at 6.8 µM. 1% of 370,000 active. AID 652126;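 active = activation above the mean over all tested compounds plus 3 SD, cut at about 0.9% in these data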;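 note: 0% = DMSO-only wells and 100% = 3 µM delta7-dafachronic acid wells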
SMARCA2 act: SMARCA2 function activation, primary screen; 1% of 370,000 active; activation, % at 9.1 µM; MG213 cells, MMTV-luciferase reporter, dexamethasone, overnight; in the data active = activation above about 7.8%;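 note: 0% = vehicle wells and 100% = reference activator wells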
DAX1 inh-2: inhibitors of human orphan nuclear receptor DAX1 (NR0B1). HEK293 Gal4-DAX1 luciferase reporter, luminescence. inhibition, % at 6.75 µM. 0.99% of 340,000 active;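 active = inhibition above the mean over all tested compounds plus 3 SD, cut at about 4.2% in these data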;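 note: 0% = DAX1-transfected cells with DMSO and 100% = empty-vector control cells with DMSO; inhibition shows as a rise in luminescence from relieved DAX1 repression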
Target sequence (P51843 207-470 limits assumed): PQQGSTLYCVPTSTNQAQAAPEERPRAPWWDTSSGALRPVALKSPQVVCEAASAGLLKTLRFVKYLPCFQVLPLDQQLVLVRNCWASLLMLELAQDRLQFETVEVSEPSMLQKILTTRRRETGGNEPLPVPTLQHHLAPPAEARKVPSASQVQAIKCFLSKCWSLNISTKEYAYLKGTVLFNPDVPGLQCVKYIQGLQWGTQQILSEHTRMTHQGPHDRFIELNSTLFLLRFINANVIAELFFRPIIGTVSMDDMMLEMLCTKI
hgDAF12 agonist: agonists of H. glycines DAF-12 nuclear receptor. activation, % at 6.8 µM. 1.8% of 370,000 active. HEK293 GAL4-hgDAF12 UAS-luciferase reporter, agonist luminescence; normalized to butyrate control. AID 687014;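 active = activation above a cutoff set at the mean of all screened compounds plus 3 SD, cut at about 10% in these data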;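 note: 0% = DMSO wells and 100% = sodium butyrate wells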
Starred values were filed as active, the others as inactive.

For O=Cc1ccc(N2CCN(S(=O)(=O)c3ccc4c(c3)CC(=O)N4)CC2)cc1 the results were hcDAF-12 act 0, DAX1 inh-1 0, ssDAF12 agonist -1, SMARCA2 act -3 and hgDAF12 agonist 1.
For Cc1cc2nc(-c3ccccc3)c(Cc3cccc(Cl)c3)n2c(C)c1Br the results were hcDAF-12 act 3, DAX1 inh-1 1, ssDAF12 agonist 0, SMARCA2 act -3 and hgDAF12 agonist 11*.
Screening COc1ccc(-n2nc(C(=O)NCC(=O)N3CCCC3)c3ccccc3c2=O)cc1 returned hcDAF-12 act 2, DAX1 inh-1 0, ssDAF12 agonist -1, SMARCA2 act -2, DAX1 inh-2 5.2* and hgDAF12 agonist 2.
Screening COc1ccc(-n2c(=S)[nH]c(=O)c3cccnc32)cc1 returned hcDAF-12 act 0, DAX1 inh-1 0, ssDAF12 agonist -1, SMARCA2 act -1, DAX1 inh-2 7.2* and hgDAF12 agonist 0.
Cc1ccc(NC(=O)C2CC2c2ccccc2)c([N+](=O)[O-])c1 (centres undefined) was read as hcDAF-12 act 2, DAX1 inh-1 1, ssDAF12 agonist -1, SMARCA2 act 1, DAX1 inh-2 6.0* and hgDAF12 agonist 5.
`Cc1ccc(C(=O)O)cc1NC(=O)Nc1ccc2c(c1)OCO2` gave hcDAF-12 act 0, DAX1 inh-1 0, ssDAF12 agonist -1, SMARCA2 act 0, DAX1 inh-2 2 and hgDAF12 agonist 7.
For O=C(Nc1ccc2c(c1)[C@@H]1C[C@@H](CC(=O)N3CCOCC3)O[C@@H](CO)[C@@H]1O2)NC1CCCC1 the results were hcDAF-12 act 0, DAX1 inh-1 1, ssDAF12 agonist -1, SMARCA2 act -3, DAX1 inh-2 2 and hgDAF12 agonist -2.
Screening COC(=O)CC(=O)Cc1nc(N)nc(Nc2ccc(C)c(C)c2)n1 returned hcDAF-12 act -2, DAX1 inh-1 0, ssDAF12 agonist -2, SMARCA2 act -3, DAX1 inh-2 0 and hgDAF12 agonist -3.
Screening CC1CCN(C(=O)COC(=O)c2ccc3ccccc3n2)CC1 returned hcDAF-12 act 0, DAX1 inh-1 0, ssDAF12 agonist 0, SMARCA2 act 2, DAX1 inh-2 0 and hgDAF12 agonist 5.
`COc1ccc2[nH]c3c(c2c1)CCN1C(=O)N([C@@H](C)C(=O)NCC2CCCO2)C(=O)[C@]31C` (some centres undefined) gave hcDAF-12 act 2, DAX1 inh-1 0, ssDAF12 agonist -1, SMARCA2 act 1, DAX1 inh-2 5.7* and hgDAF12 agonist 6.
For CCN(CC)C(=O)C(=O)Nc1ccc(OCc2ccccc2)cc1 the results were hcDAF-12 act -1, DAX1 inh-1 0, ssDAF12 agonist -1, SMARCA2 act -1, DAX1 inh-2 0 and hgDAF12 agonist 12*.
`O=C1CCCN1CC(=O)N1CCCC(N2CCN(c3cccc(Cl)c3)CC2)C1` (centres undefined) gave hcDAF-12 act 2, DAX1 inh-1 0, ssDAF12 agonist -1, SMARCA2 act 1, DAX1 inh-2 1 and hgDAF12 agonist 1.
Cc1csc(NC(=O)C2CC(=O)N(c3ccc(C)c(C)c3)C2)n1 (centres undefined) was read as hcDAF-12 act -1, DAX1 inh-1 -1, ssDAF12 agonist 1.6*, SMARCA2 act -3, DAX1 inh-2 0 and hgDAF12 agonist 0.
`CC(OC(=O)c1cc(S(=O)(=O)N2CCOCC2)ccc1F)C(=O)NCC1CCCCC1` (centres undefined) gave hcDAF-12 act -1, DAX1 inh-1 -1, ssDAF12 agonist -2, SMARCA2 act -3, DAX1 inh-2 1 and hgDAF12 agonist 1.
`CCc1cccc(C)c1NC(=O)CSc1nc2ccncc2[nH]1` gave hcDAF-12 act 0, DAX1 inh-1 -3, ssDAF12 agonist -1, SMARCA2 act 1, DAX1 inh-2 0 and hgDAF12 agonist 3.
COCCNC(=O)c1ccc(C)cc1C was read as hcDAF-12 act -1, DAX1 inh-1 0, ssDAF12 agonist -1, SMARCA2 act -3, DAX1 inh-2 0 and hgDAF12 agonist 1.
For CC1CCN(c2c(NCc3ccc(C(=O)N4c5ccccc5CC4C)cc3)c(=O)c2=O)CC1 (centres undefined) the results were hcDAF-12 act 1, DAX1 inh-1 -2, ssDAF12 agonist 1.1*, SMARCA2 act -2, DAX1 inh-2 -1 and hgDAF12 agonist -1.
